# Hits are enriched below; roughly 11% of the tested compounds scored in any of these assays.
# ALDH1A1 block: blocks purified human ALDH1A1 activity; Potency, µM (doses to about 75.3 µM), for the others: top-dose activity, negative = inhibition, most hits filed as inhibitors; P00352; Purified ALDH1A1, NADH fluorescence, propionaldehyde substrate; AID 1030; 220,000 tested, 7.3% active;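 also: potency is read from the fitted curve at half-maximal effect; plate controls were no enzyme wells and a reference inhibitor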
# PNC assembly inh: inhibitors of perinucleolar compartment assembly; PC3M PTB-GFP, PNC prevalence imaging, 16 h; stronger effect = lower value; activity change (PNC), negative = inhibition, % at 10 µM; 140,000 tested, 3.1% active; AID 2417;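 active = readout at or below -70, meaning at least 70% loss of cells showing the perinucleolar compartment, a nuclear body marking cancer cells; inconclusive = readout between -30 and a set limit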;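 also: plate controls were DMSO wells for no effect and camptothecin positive control wells for full effect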
#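 Compounds are pinned in duplicate onto adhered PC3M cells stably expressing GFP-tagged PTB and incubated 16 h at 37 C. Cells are then fixed, nuclei stained with Hoechst, and PNC-positive cells counted.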
# HPGD block: inhibitors of human 15-hydroxyprostaglandin dehydrogenase (HPGD). 150,000 tested, 4.3% active. purified HPGD, NADH fluorescence kinetic, PGE2 substrate. AID 894. P15428. Potency, µM, for the others: top-dose activity change, negative = inhibition, usual class: inhibitors; also: potency is read from the fitted curve at half-maximal effect
# Target sequence (P15428 whole entry, looked up): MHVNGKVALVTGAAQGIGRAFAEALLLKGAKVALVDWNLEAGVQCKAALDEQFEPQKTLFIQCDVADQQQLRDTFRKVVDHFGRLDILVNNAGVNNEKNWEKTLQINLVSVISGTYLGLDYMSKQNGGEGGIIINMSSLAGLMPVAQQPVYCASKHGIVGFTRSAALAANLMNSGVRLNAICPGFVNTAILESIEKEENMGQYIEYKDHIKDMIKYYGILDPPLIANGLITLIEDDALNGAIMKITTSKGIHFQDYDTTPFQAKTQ
#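 20 nM HPGD preincubated 15 min at room temperature with compound in 50 mM Tris-HCl pH 8, 0.01% Tween 20. Started with 1 mM NAD+ and 30 uM prostaglandin E2; NADH fluorescence (360/450 nm) read 5 times over 30-s intervals, last minus first.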
# * hit, by the source's call; ? = inconclusive; · = no result shown; [ ] = dose if it differs, or a comment. Unless noted, calls follow the shape of the dose curve; as a rule, active = well fitted inhibition curve with a large enough effect (not every such curve was filed as active); inconclusive = small, poorly fitted or top-dose-only effect, or another doubt; inactive = no such curve, though single readings can be large or run the other way. Unless noted, % is scaled to controls: 0 for no effect and ±100 for the full control effect.
SMILES,ALDH1A1 block,PNC assembly inh,HPGD block
CCn1c(C(=O)NCCCc2ccccc2)cc2sccc21,-8%,-17,-17%
COc1ccc(OCC(O)Cn2c(Nc3ccccc3)nc3c2c(=O)n(C)c(=O)n3C)cc1 (stereo unspecified),2%,-83*,-23%
Nc1ccccc1-c1nnc(-c2ccccc2N)n1N,-4%,·,·
CC(C)Cc1cc(C(=O)Nc2sc3c(c2C#N)CCCC3)no1,18µM*,35,28µM*
O=C(NNC1=Nc2cccc3cccc1c23)c1ccc(Br)cc1,0%,·,·
COc1ccc(NC(=S)N(CCc2c(C)[nH]c3ccc(C)cc23)Cc2ccco2)cc1,?,-14,-18%
Cc1ccc2c(CSc3nnc4ccccn34)cc(=O)oc2c1C,?,-7,-12%
O=C1c2cccc(OCc3ccc(F)cc3)c2CCN1Cc1ccccc1,-8%,-82*,-15%
COC(=O)CN(Cc1ccccc1)S(=O)(=O)c1ccc(OC)c(OC)c1,13%,?,-7%
COc1cc(C2C3CN(C)CC=C3C(C#N)=C(N)C2(C#N)C#N)ccc1OC(C)C (stereo unspecified),?,?,-15%
CCCN1C(=O)/C(=C/c2nc3ccccc3c(=O)[nH]2)c2ccccc21,2.5µM*,-20,-5%
Cn1c(SCC(=O)N/N=C/C=C\c2ccccc2[N+](=O)[O-])nc2ccccc21,16%,-24,-4%
CCN1C(=O)CC(N2CCN(c3ccc(C(=O)c4ccccc4)cc3)CC2)C1=O (stereo unspecified),?,8,22µM*
Cn1cccc1/C=N/NC(=O)CSc1nc2ccccc2[nH]1,2%,·,·
O=C(CN1C(=O)c2ccccc2S1(=O)=O)NCc1ccccn1,6%,-25,6%
COc1ccc(/C=N/NC(=O)c2nonc2C)cc1,1%,?,-6%
NS(=O)(=O)c1ccc(NC(=S)NCc2ccccc2)cc1,20µM*,-97*,20µM*
Cc1ccc(NC(=O)c2ccc(COc3ccc4c(c3)CCC4)cc2)c(C)c1,21%,?,-6%
O=C(CSc1cccc[n+]1[O-])Nc1ccccc1Oc1ccccc1,14µM*,·,·
Cc1sc(NC(=O)c2cccs2)nc1-c1ccccc1,-5%,-9,·
S=C(NCCN1CCOCC1)N/N=C/c1c2ccccc2cc2ccccc12,-13%,-81*,-15%
O=C(O)COc1ccc(C(=O)c2ccccc2)cc1,1%,·,·
Cc1cc(C)nc(SCC(=O)Nc2ncc(Cc3ccc(Cl)c(Cl)c3)s2)n1,-13%,-113*,-5%
Cc1cc(/C=N\NC(=O)COc2cccc3cccnc23)c(C)n1-c1ccc(Br)cc1,?,-7,-3%
O=C1CN(C(=O)COC(=O)c2ccc(N3CCCCCC3)c([N+](=O)[O-])c2)c2ccccc2N1,7.9µM*,13,·
SMILES,ALDH1A1 block,PNC assembly inh,HPGD block
CCc1nnc(NC(=O)CCC(=O)N2CCN(CCOc3ccc(C)cc3)CC2)s1,2%,35,-3%
CCC1CCCCN1C(=O)CSc1nnc(CNC(=O)c2cc(OC)c(OC)c(OC)c2)o1 (stereo unspecified),?,44,-17%
COc1ccc(C2(CNC(=O)Cc3ccc(OC)c(OC)c3)CCOCC2)cc1,-2%,-2,-1%
COc1ccccc1CN1CC[C@@]2(CCCN(C(C)=O)C2)C1,6%,·,-3%
CCNc1nc(NCC)n2c(SCC(=O)NC34CC5CC(CC(C5)C3)C4)nnc2n1,-3%,1,1%
O=S(=O)(c1ccccc1)N1CCC[C@@]2(CCN(Cc3nccs3)C2)C1,-12%,·,-2%
COC(=O)C1=C(C)N(Cc2ccc(C)cc2)C(=O)C1,-2%,21,-2%
CC1CN(C(=O)Nc2ccc(Br)cc2Cl)CC(C)O1 (stereo unspecified),1%,·,·
COc1ccc(OC)c(NC=C2C(=O)OC3(CCCCC3)OC2=O)c1,0.089µM*,-6,?
Cc1nc(=O)cc(-c2ccccc2)n1-c1ccccc1,7%,-108*,-8%
Cc1ccsc1C(=O)OCC(=O)Nc1cccc(S(=O)(=O)N2CCOCC2)c1,?,-22,·
CC(C)Sc1nc2ccccc2c(=O)[nH]1,-4%,-20,-17%
CCOC(=O)c1c(NC=O)sc2c1CCC2,-10%,-11,-6%
N#Cc1cn(-c2ccccc2)nc1-c1ccc2c(c1)OCCO2,-6%,-100*,-9%
COc1ccc(-c2nn(-c3ccccc3)cc2/C=N/NC(N)=S)cc1OC,11%,-112*,-28%
CCC(=O)N1CCN(c2ccccc2NC(=O)COc2cc(C)ccc2C(C)C)CC1,-3%,?,6%
CCOC(=O)CNC(=O)N1CCCC(CNS(=O)(=O)Cc2ccccc2)C1 (stereo unspecified),9%,·,·
CC1CCCC(C)N1C(=O)CSc1nnnn1Cc1ccccc1 (stereo unspecified),-10%,31,-5%
CC(OC(=O)c1oc2ccccc2c1COc1ccccc1)C(N)=O (stereo unspecified),2.2µM*,·,·
CCOc1cc(S(=O)(=O)Nc2ccc(Cl)cn2)ccc1F,2%,-27,-8%
CC1(C(=O)N(CC(=O)NC2CCCC2)C2CCCC2)CC(=O)N=C2C=CC=CN21 (stereo unspecified),?,-20,?
C=C(C)C1CC=C(C)/C(=N/NC(=O)COc2cccc3ccccc23)C1 (stereo unspecified),0%,-19,-3%
CC1NC(=O)N(C)C2NC(=O)N(C)C(c3ccccc3)C12 (stereo unspecified),8%,10,-7%
CC(C)(C)Sc1nc(O)cc(=O)[nH]1,-2%,46,-1%
CN(C)c1nc(N(C)C)nc(N(C#N)CN2C(=O)c3ccccc3C2=O)n1,16%,23,-6%
SMILES,ALDH1A1 block,PNC assembly inh,HPGD block
CC(C)CC(=O)c1c[nH]c(C(=O)NCCCn2ccnc2)c1,?,23,-9%
Cn1c(C(=O)NC2CCCC2)cc2c(=O)n(C)c3ccccc3c21,?,28,?
O=C(NC(=S)Nc1ccc(NC(=O)c2ccco2)cc1)c1ccccc1,?,-88*,-10%
CCOC(=O)c1cc(C(C)=O)c(=O)[nH]c1C,0%,·,·
COc1ccc(NC(=O)/C(=C\c2ccc(OS(=O)(=O)c3ccc(C)cc3)cc2)NC(=O)c2ccccc2)cc1,1µM*,9,-15%
C/C(=N\N=C\c1ccccc1)c1nnn(-c2nonc2N)c1C,13%,78,-4%
O=C1c2ccccc2COc2ccc(O)cc21,?,35,-12%
O=C(O)CCC1COc2ccccc2O1 (stereo unspecified),6%,?,-6%
Nc1nc(SCC(=O)c2ccc(F)cc2)n[nH]1,-13%,·,·
COc1ccc(C(=O)NC(=S)NCc2ccc(-c3nc4ccccc4o3)cc2)cc1OC,5µM*,-25,-21%
O=C(C1CC(=O)N(C2CCCC2)C1)N1CCC(Cc2ccccc2)CC1 (stereo unspecified),?,-106*,-3%
O=C(NCCNC(=O)c1ccc(Br)o1)c1ccc(Br)o1,?,37,·
O=C(c1cccs1)c1no[n+]([O-])c1C(=O)c1cccs1,0.28µM*,12,13µM*
COc1ccc(OC)c(NC(=O)c2ccc(CSc3ncccn3)cc2)c1,0%,·,·
COc1cc(SC#N)ccc1N=Cc1c(C)[nH]n(-c2ccc(Cl)cc2)c1=O,2.5µM*,23,-20%
O=C(Nc1nnc(-c2ccc3c(c2)OCCO3)o1)C1CCCCC1,-13%,·,·
O=c1c(Cl)c(N2CCN(c3ccccc3)CC2)cnn1C12CC3CC(CC(C3)C1)C2,10µM*,?,-5%
COc1ccc(N2C(=O)C3CCCN3C2c2ccccc2)cc1 (stereo unspecified),?,?,-6%
